Test results as given in PubChem BioAssay AID1159580 (chemical genetic matrix, 2015).
Where “and” joins values, the source holds several entries; their conditions need not be identical. Equal values may be shown once. The campaign covered roughly 5,500 compounds. About 2,000 (36%) were called active. About 18% were inconclusive and are not listed. No stated cut-off is given here; in the data, active means normalized growth mostly below about 0.91 (no sharp cut-off); inconclusive means no clear call, values can overlap the other calls; inactive means mostly above about 0.92. The list shows a part of the results.

Test: chemical genetic growth profiling, strain panel (AID 1159580);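 further: tested at 20 µM; growth read once vehicle control cultures reached saturation at 30 °C; 1 = growth at the plate median or of vehicle wells; lower values mean less growth of the strain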
Details: S. cerevisiae deletion strains, growth OD

Measured: normalized growth

CC(CN1c2ccccc2Sc2ccccc21)N(C)C (configuration not stated)
inactive: locus YAL030W, strain snc1, hits give low values 0.973 | locus YAL040C, strain CLN3, hits give low values 0.985 | locus YBL061C, strain skt5, hits give low values 0.924 | locus YBR009C, strain hhf1, hits give low values 0.954 | locus YBR021W, strain FUR4, hits give low values 0.938 | locus YBR023C, strain chs3, hits give low values 0.927 | locus YBR171W, strain sec66, hits give low values 0.988 | locus YBR229C, strain ROT2, hits give low values 0.95 | locus YBR231C, strain swc5, hits give low values 0.95 | locus YBR279W, strain paf1, hits give low values 0.966 | locus YCL011C, strain gbp2, hits give low values 0.981 | locus YCL016C, strain dcc1, hits give low values 0.975 | locus YCL061C, strain MRC1 (second series), hits give low values 0.998 | locus YCL069W, strain vba3, hits give low values 0.938 | locus YCR088W, strain abp1, hits give low values 0.988 | locus YDL005C, strain med2, hits give low values 1 | locus YDL035C, strain GPR1, hits give low values 0.966 | locus YDL040C, strain nat1, hits give low values 0.982 | locus YDL074C, strain BRE1, hits give low values 0.906 | locus YDL101C, strain DUN1, hits give low values 0.944 | locus YDL134C, strain PPH21, hits give low values 0.979 | locus YDL185W, strain tfp1, hits give low values 0.978 | locus YDL192W, strain arf1, hits give low values 0.982 | locus YDR001C, strain nth1, hits give low values 0.983 | locus YDR069C, strain doa4, hits give low values 0.946 | locus YDR150W, strain NUM1, hits give low values 0.99 | locus YDR159W, strain sac3, hits give low values 0.968 | locus YDR162C, strain NBP2, hits give low values 0.982 | locus YDR195W, strain ref2 1.14 | locus YDR297W, strain sur2, hits give low values 0.937 | locus YDR318W, strain mcm21, hits give low values 0.95 | locus YDR334W, strain swr1, hits give low values 0.985 | locus YDR335W, strain msn5, hits give low values 0.94 | locus YDR363W, strain ESC2, hits give low values 0.993 | locus YDR388W, hits give low values 0.977 | locus YDR392W, strain spt3, hits give low values 1.07 | locus YDR502C, strain sam2, hits give low values 0.948 | locus YEL003W, strain gim4, hits give low values 0.926 | locus YEL037C, strain rad23, hits give low values 0.972 | locus YEL061C, strain CIN8 (second series), hits give low values 0.975 | locus YEL061C, strain CIN8, hits give low values 0.977 | locus YER002W, strain NOP16, hits give low values 0.978 | locus YER016W, strain bim1, hits give low values 0.988 | locus YER110C, hits give low values 0.971 | locus YER111C, strain swi4, hits give low values 0.98 | locus YER155C, strain BEM2, hits give low values 0.987 | locus YER167W, strain BCK2, hits give low values 0.986 | locus YGL078C, strain dbp3, hits give low values 0.972 | locus YGL086W, strain mad1, hits give low values 0.936 | locus YGL167C, strain pmr1, hits give low values 0.987 | locus YGL173C, strain kem1, hits give low values 0.926 | locus YGL227W, strain vid30, hits give low values 0.974 | locus YGL248W, strain PDE1, hits give low values 0.945 | locus YGL253W, strain hxk2, hits give low values 0.963 | locus YGR135W, strain pre9, hits give low values 1 | locus YGR229C, strain SMI1, hits give low values 0.954 and 0.981 | locus YGR252W, strain gcn5, hits give low values 0.815 | locus YHR013C, strain ard1, hits give low values 1.01 | locus YHR027C, strain rpn1, hits give low values 0.927 | locus YHR030C, strain SLT2, hits give low values 0.99 and 1.04 | locus YHR079C, strain IRE1 (second series), hits give low values 0.957 | locus YHR079C, strain IRE1, hits give low values 1.07 | locus YHR094C, strain hxt1, hits give low values 0.974 | locus YHR129C, strain ARP1, hits give low values 0.985 | locus YHR142W, strain chs7, hits give low values 0.879 | locus YHR200W, strain rpn10, hits give low values 0.966 | locus YIL066C, strain RNR3, hits give low values 0.917 | locus YIL073C, strain SPO22, hits give low values 0.968 | locus YIL125W, strain kgd1, hits give low values 0.963 | locus YIR030C, strain dcg1, hits give low values 0.98 | locus YJL092W, strain hpr5, hits give low values 0.949 | locus YJL095W, strain BCK1 (second series), hits give low values 0.96 | locus YJL095W, strain BCK1, hits give low values 0.906 and 1.01 | locus YJL115W, strain asf1, hits give low values 0.974 | locus YJL129C, strain trk1, hits give low values 1.02 | locus YJL134W, strain LCB3, hits give low values 0.984 | locus YJL154C, strain vps35, hits give low values 0.973 | locus YJL164C, strain tpk1, hits give low values 0.964 | locus YJL168C, strain set2, hits give low values 0.983 | locus YJL187C, strain SWE1 (second series), hits give low values 0.894 | locus YJR043C, strain POL32, hits give low values 0.968 | locus YJR066W, strain TOR1, hits give low values 0.972 | locus YJR075W, strain HOC1, hits give low values 0.981 and 1.01
active: locus YAL021C, strain ccr4, hits give low values 0.902 | locus YAL026C, strain drs2, hits give low values 0.721 | locus YDR101C, strain arx1, hits give low values 0.914 | locus YDR137W, strain rgp1, hits give low values 1.25 [resistant] | locus YER015W, strain faa2, hits give low values 0.901 | locus YER155C, strain BEM2 (second series), hits give low values 0.816 | locus YFR010W, strain ubp6, hits give low values 0.88 | locus YGL240W, strain doc1, hits give low values 0.864 | locus YJL166W, strain qcr8, hits give low values 0.896
